In the library only some 10% were active in any assay of this set; here they are far more common.
BAZ2B inh: inhibitors of human BAZ2B bromodomain. Q9UIF8. AlphaScreen BAZ2B-H3K14Ac peptide displacement. Potency, µM (top dose mostly 114 µM), most hits filed as inhibitors. 360,000 tested, 4.4% active. AID 504333; note: nearly all actives have a fitted effect of over 60% in size
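Protein-peptide AlphaScreen: BAZ2B 50 nM, b-H3K14Ac 50 nM, 1x PBS pH 7.4 + 0.01% Tween-20. Preincubation 30 min RT; cpd 30 min RT (top 110 uM); beads 20 min RT, light-protected.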
HP1b binding inh: inhibitors of HP1-beta chromodomain binding to methylated histone tails | Potency, µM (series often up to 114 µM), usual class: inhibitors | 390,000 tested, 0.56% active | AlphaScreen HP1-beta / biotin-H3K9me3 peptide binding; note: nearly all actives have a fitted effect of over 70% in size
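Compound inhibition of the preformed complex between 50 nM HP1-beta and 50 nM biotinylated H3K9me3 peptide was read by AlphaScreen. Buffer was PBS pH 7.4 with 0.01% Tween-20. Incubations ran 30 min at room temperature, with 10 ug/mL donor/acceptor beads.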
G9a block: G9a (human) methyltransferase inhibition; Potency, µM (titrated, usually from 102 µM), hits mostly inhibitors; 350,000 tested, 8.8% active; G9a H3K9 monomethylation, AlphaScreen, 2 h; Q96KQ7; note: nearly all actives have a fitted effect of over 75% in size
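Step 1: enzyme (final 20 nM) with compound, 15 min RT. Step 2: substrate peptide 500 nM and SAM 20 uM, 2 h RT. Step 3: anti-H3K9me1 antibody and AlphaScreen beads, 10 min, then plate read.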
Six1-Eya2 blk: inhibitors of human Six1/Eya2 interaction; Q15475+O00167; AlphaScreen GST-Six1/His-Eya2 binding, biochemical; active compounds read low; activity change, % (concentration not given with the values); 360,000 tested, 0.56% active; AID 651725; in the data active = activity change below about -65%; inconclusive = mostly about -30% to -63%
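AlphaScreen luminescence read after one hour at 37 °C in darkness. Pin-transferred compounds met GST-Six1 and His-Eya2 protein (5X stock 250 nM/500 nM) plus glutathione donor and Ni-chelate acceptor beads (5X, 50 ug/mL).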
CtBP-E1A blk: inhibitors of CtBP/E1A interaction; AlphaScreen GST-E1A/His-CtBP binding, 1536-well; active compounds read low; activity change, % (no concentration beside the values); 340,000 tested, 0.49% active; AID 651724; in the data active = activity change below about -65%; inconclusive = mostly about -30% to -63%
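AlphaScreen with 125 nM GST-E1A and 125 nM His-CtBP (5X stocks) in Tris pH 8.0, 300 mM NaCl, BSA, Tween 20, TCEP. Compounds preincubated 2 h at 37 deg C, then glutathione donor/nickel acceptor beads added for 1 h at 37 deg C in dark.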
JMJD2A Tudor inh: JMJD2A Tudor domain (human) inhibition; AID 504339; Potency, µM (titrated, usually from 114 µM), most hits filed as inhibitors; 390,000 tested, 4.4% active; AlphaScreen JMJD2A-Tudor / H3K4me3 peptide binding; note: nearly all actives have a fitted effect of over 50% in size
Numbers stand for hits; - = inactive; ? = inconclusive; . = no result given; ! = not active in a repeat; [ ] = another dose, or the depositor's remark. Unless noted, calls come from the whole dose curve; as a rule, active = well fitted inhibition curve with a large enough effect; inconclusive = small, poorly fitted or top-dose-only effect; inactive = no such curve, though single readings can be large or run the other way.

SMILES | BAZ2B inh | HP1b binding inh | G9a block | Six1-Eya2 blk | CtBP-E1A blk | JMJD2A Tudor inh
COC(=O)CC1C(=O)NCCN1C(=S)NC(=O)C(c1ccccc1)c1ccccc1 (stereo not given) | - | - | ? | - | - | ?
Clc1ccc(OCCCCCN2CCCC2)c(Br)c1 | 79µM | ? | ? | - | - | 2µM
CSc1nc(-c2ccco2)nn1C(=O)c1ccco1 | - | - | 40µM | - | - | -
CCC(C)(C)n1nnnc1C(c1ccccn1)N1CCOCC1 (stereo not given) | - | - | ? | - | - | -
Cc1cc(Oc2ccc(=O)[nH]n2)nc(Cl)n1 | - | - | - | - | . | -
COc1ccccc1N1CCN(Cc2nc(N)nc(Nc3ccccc3)n2)CC1 | - | - | 79µM | - | - | 50µM
CC(NS(=O)(=O)c1ccc2ccccc2c1)c1ccccn1 (stereo not given) | . | - | . | - | - | 50µM
CC(C)(C)Cc1c(-c2ccc(Br)cc2)nc2ccc(Br)cn12 | . | . | . | - | - | .
CCOc1cc(CNc2ccc(N3CCN(C(C)=O)CC3)cc2)cc(Br)c1OC | 32µM | ? | 28µM | ? | - | 35µM
NC(Cc1ccc(C(F)(F)F)cc1)c1csc(Nc2cc(Oc3ccccc3)ncn2)n1 (stereo not given) | . | . | . | - | - | .
Nc1ccc2oc(-c3ccccc3Cl)cc(=O)c2c1O | ? | - | 70.8µM | - | - | ?
COc1cccc(C(=O)NCC(c2ccc(N(C)C)cc2)N2CCCC2)c1OC (stereo not given) | - | - | ? | . | . | -
CCOC(=O)c1c(-c2ccccc2)csc1NC(=S)N(CC)CC | - | - | 22µM | - | - | -
Cn1c(C(C#N)C(=O)c2sc3ccccc3c2Cl)nc2ccccc21 (stereo not given) | - | - | - | - | - | -
Cc1ccc(C(=O)OCC(=O)c2ccc(S(=O)(=O)N3CCCCC3)cc2)o1 | - | - | 50µM | - | - | ?
O=S(=O)(NC1CCCC(NS(=O)(=O)c2c(F)cccc2F)C1)c1ccc2c(c1)OCCO2 (stereo not given) | . | . | . | . | . | -
CCOc1ccc(/C=C2/SC(=S)N(CCC(=O)Nc3ccc(C(=O)O)cc3)C2=O)cc1 | 32µM | 35µM | 16µM | - | - | 10µM
COc1ccc(S(=O)(=O)c2c(Nc3c(C)cccc3C)sc(C(=O)c3ccc4c(c3)OCO4)c2N)cc1 | - | - | - | . | . | -
CC(=O)N1N=C(c2c(-c3ccccc3)c3cc(Br)ccc3[nH]c2=O)CC1c1ccco1 (stereo not given) | - | - | 50µM | - | - | -
CCc1nnc(SCC(=O)Nc2cccc(C(F)(F)F)c2)c2cc3oc(C)cc3n12 | - | - | - | . | . | -
Cc1nn(C)c(C(=O)Nc2ccc(Cl)c([N+](=O)[O-])c2)c1Cl | - | - | 15.8µM | - | - | -
COc1ccccc1/C=C\C=N\n1c(-c2ccc(Cl)cc2Cl)n[nH]c1=S | ? | ? | 6.3µM | - | - | ?
O=C1C2C3C=CC(CC3)C2C(=O)N1/N=C/c1c(O)ccc2ccccc12 (stereo not given) | - | - | 25µM | - | . | -
Cc1cc(C)n(CCC(=O)N/N=C/c2ccc(O)cc2O)n1 | - | - | - | -86 | -69 | -
COc1ccc(C(=O)/C=C(\C)Nc2ccc3c(c2)OCO3)cc1 | 50.1µM | ? | 70.8µM | - | - | 28.2µM
SMILES | BAZ2B inh | HP1b binding inh | G9a block | Six1-Eya2 blk | CtBP-E1A blk | JMJD2A Tudor inh
CCN(CC)S(=O)(=O)c1ccc(N2CCOCC2)c(NC(=O)CC2OC(=O)c3ccccc32)c1 (stereo not given) | - | - | -[0.501 µM] | - | - | -
COc1ccccc1N1CCN(/N=C/c2cc([N+](=O)[O-])ccc2Cl)CC1 | 7.9µM | - | ? | ? | - | ?
Cc1cc(C(=O)NN)n[nH]1 | - | - | - | - | - | -
COc1cccc(/C=N/NC(=O)c2cnccn2)c1OC | - | - | - | - | - | 20µM
Nc1ccn([C@@H]2O[C@H](CO)[C@H](O)C2(F)F)c(=O)n1 | . | . | -[12.7 µM] | . | . | .
CC(C)c1ccc(CC(=O)N2CCC2(C)C(=O)NS(=O)(=O)c2cccc(C#N)c2)cc1 (stereo not given) | . | . | . | - | - | .
COc1ccc(C(=O)NC(=S)NNC(=O)Cc2cccs2)cc1 | - | - | 11µM | - | - | ?
CCOC(=O)c1c(CSc2ccccc2)n(C)c2ccc(O)c(CN3CCN(C)CC3)c12 | ? | - | . | - | ? | 45µM
COc1ccc(-c2cc(-c3ccco3)[nH]c(=O)c2C#N)cc1 | 56.2µM | - | . | - | - | ?
O=C(NCc1cccnc1)c1ccc(-c2cccc(Cl)c2Cl)o1 | 70.8µM | - | . | - | - | -
Cc1ccc(S(=O)(=O)n2nc(C)c(S(=O)(=O)N3CCC(C)CC3)c2C)cc1 | - | - | - | . | . | 79µM
COC(=O)C1CCN(CC(=O)Nc2ccc3c(c2)OCCO3)CC1 | . | - | . | - | - | -
COc1ccc(N2Cc3cccc(C(=O)O)c3C2=O)cc1 | 20µM | ? | 31.6µM | - | - | 44.7µM!
COCCNC(=O)c1nn(-c2ccc(Cl)cc2)nc1CO | - | - | - | . | . | -
O=C(c1cc2nc(-c3ccco3)cc(C(F)(F)F)n2n1)N1CCN(c2ccccn2)CC1 | - | - | ? | - | - | -
COc1ccc(N/C(C)=C/C(=O)c2ccccc2)cc1 | ? | ? | ? | - | - | ?
CN(C)CCCN(C(=O)c1ccc(S(=O)(=O)N2CCc3ccccc3C2)cc1)c1nc2c(F)cc(F)cc2s1 | ? | - | 35µM | - | - | ?
COc1ccc(-c2nn(-c3ccccc3)cc2/C=N/Nc2ccc(Cl)c(C(=O)O)c2)cc1OC | - | - | 40µM | - | - | -
CCOC(=O)c1ccc(CNc2ncnc3nc[nH]c23)cc1 | . | - | . | . | . | -
Cc1ccc(C2C(C#N)=C(N)Oc3n[nH]c(-c4cccnc4)c32)o1 (stereo not given) | ? | - | 79µM | - | - | -
O=C(COc1ccc(Br)cc1Cl)NC(=S)Nc1ccccn1 | - | - | 79µM | - | - | -
COc1ccc(OC)c(C2NC(=S)NC3=C2N2CCC3CC2)c1 (stereo not given) | - | - | - | - | - | -

Bioassay records (PubChem BioAssay)
